Here are results for 7 molecules from PubChem BioAssay (NCATS).

Test [1] has as its target Cellular tumor antigen p53 (Homo sapiens) (UniProt P04637). The test is described as follows: Primary qHTS for small molecule compounds that upregulate eGFP-tagged delta133p53alpha (in N-terminal) cells. (AID 2060322).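 Note: 0% = DMSO vehicle and 100% = reference activator; nearly all actives have a fitted effect of over 75% in size.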 The following applies: NCI-H358 eGFP-delta133p53alpha fluorescence, 24 h; activation: hits give high values. A digest of the protocol:
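NCI-H358 cells pre-induced 24 h with 10 ng/ml doxycycline to express N-terminal eGFP-delta133p53alpha, then dosed 24 h at 37C without doxycycline; fixed, Hoechst-stained, GFP intensity by laser scanning cytometry, normalized to DMSO (0%) and 57.5 uM 5-azacytidine (100%).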

In test [2] the target is Aldehyde dehydrogenase, mitochondrial (Homo sapiens) (UniProt P05091). The experiment in a line: qHTS for Inhibitors of the Aldehyde Dehydrogenase Family (ALDH2) Primary screen (AID 2061308).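 Note: plate controls were vehicle for no effect and reference inhibitor for full effect; nearly all actives have a fitted effect of over 55% in size.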 The settings on record: ALDH2 enzyme inhibition qHTS, 1536-well; series mostly up to 56 µM.
Test [3] concerns the target Retinaldehyde dehydrogenase 3 (Homo sapiens) (UniProt P47895). The test is described as follows: qHTS for Inhibitors of the Aldehyde Dehydrogenase Family (ALDH1A3) Primary screen (AID 2061315).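 Note: plate controls were DMSO vehicle for no effect and reference inhibitor for full effect.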 The following applies: ALDH inhibition qHTS; series mostly up to 56 µM.
The nature of test [4]: BET inhibitor-based combinations targeting novel dependencies in MECOM-rearranged (r) AML: OCI-AML3 cell line (AID 2202232). Note: nearly all actives have a fitted effect of over 35% in size. Note: potency is the fitted concentration of half-maximal effect. The settings on record: CellTiter-Glo luminescence, 48 h; Potency: OCI-AML3 viability; series mostly up to 46 µM. In a few lines:
(§1)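 Cells were plated at 500 per well and exposed to an 11-point dose series of each drug for 48 hr. Viability was measured by CellTiter-Glo luminescence, normalized to DMSO and empty-well controls, and summarized as AUC and per-cell-line Z-AUC.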

Test [5] is described as follows: BET inhibitor-based combinations targeting novel dependencies in MECOM-rearranged (r) AML: MV-4-11 cell line (AID 2202233). Note: potency is the fitted concentration of half-maximal effect; nearly all actives have a fitted effect of over 45% in size. The settings on record: MV-4-11 AML viability, CellTiter-Glo luminescence, 48 h; series mostly up to 46 µM. In a few lines: (§2)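 Activity is given as area under the curve and as Z-AUC, mean-centred within each cell line. It comes from 11-point dose curves normalized to DMSO and empty wells. CellTiter-Glo luminescence was read after 48 hr drug exposure of 500 cells/well.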

The nature of test [6]: BET inhibitor-based combinations targeting novel dependencies in MECOM-rearranged (r) AML: UCSD-AML1 cell line (AID 2202235). Note: nearly all actives have a fitted effect of over 40% in size. Note: potency is the fitted concentration of half-maximal effect. The following applies: UCSD-AML1 AML cells viability, CellTiter-Glo, 48 h; series mostly up to 46 µM. In a few lines: as §2
A short description of test [7]: BET inhibitor-based combinations targeting novel dependencies in MECOM-rearranged (r) AML: AML-191 cell line (AID 2202236; note: potency is the fitted concentration of half-maximal effect; nearly all actives have a fitted effect of over 35% in size). The settings on record: AML-191 viability, CellTiter-Glo luminescence, 48 h; series mostly up to 46 µM. A digest of the protocol:
as §1

The nature of test [8]: BET inhibitor-based combinations targeting novel dependencies in MECOM-rearranged (r) AML: AML-194 cell line (AID 2202237; note: nearly all actives have a fitted effect of over 40% in size; note: potency is the fitted concentration of half-maximal effect). The settings on record: AML-194 (MECOM-r AML) viability, CellTiter-Glo, 48 h; series mostly up to 46 µM. A digest of the protocol:
as §1

The nature of test [9]: BET inhibitor-based combinations targeting novel dependencies in MECOM-rearranged (r) AML: HNT-34 cell line (AID 2202234). Note: nearly all actives have a fitted effect of over 35% in size. Note: potency is the fitted concentration of half-maximal effect. The settings on record: HNT-34 AML viability, CellTiter-Glo luminescence, 48 h; series mostly up to 46 µM. In a few lines: as §2

Structures are written as SMILES. “And” between values parts separate entries of the source, which are not always exact repeats. Equal values may be shown once. Records with an inconclusive call do not appear. Unmarked numbers belong to inactive results. The source made the active and inactive calls. Calls come from the whole dose curve; as a rule, active = well fitted curve in the direction sought with a large enough effect; inconclusive = small, poorly fitted or top-dose-only effect, or another doubt; inactive = no such curve, though single readings can be large; an effect the other way counts as inactive or inconclusive.

Sequence of Cellular tumor antigen p53 (Homo sapiens) (P04637 whole entry, looked up): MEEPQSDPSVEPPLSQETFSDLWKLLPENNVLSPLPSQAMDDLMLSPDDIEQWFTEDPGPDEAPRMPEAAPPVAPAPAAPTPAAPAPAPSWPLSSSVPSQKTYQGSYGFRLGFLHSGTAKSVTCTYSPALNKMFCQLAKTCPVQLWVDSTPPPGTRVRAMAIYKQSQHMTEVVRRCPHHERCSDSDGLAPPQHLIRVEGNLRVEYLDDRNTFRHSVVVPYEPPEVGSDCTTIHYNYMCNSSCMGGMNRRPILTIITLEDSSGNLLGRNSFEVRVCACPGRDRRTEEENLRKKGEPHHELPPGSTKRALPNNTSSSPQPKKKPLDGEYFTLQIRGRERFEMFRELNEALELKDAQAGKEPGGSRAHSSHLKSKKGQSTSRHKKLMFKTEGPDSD

For `COc1cc2c(NC3CCN(C(C)C)CC3)nc(C3CCCCC3)nc2cc1OCCCN1CCCC1`, the activation in test [1] is 27.1% and 25.7%. Moreover, the Potency entry in [2] and in [3] was “inactive” in each case. Besides, the Potency is 18.6 µM (active) in test [4]; 8.33 µM (active) in test [5]; 11.8 µM (active) in [6]; 20.9 µM (active) in [7]; 14.8 µM (active) in test [8].
As to `Cc1cnc(-c2cnc(NCCNc3ccc(C#N)cn3)nc2-c2ccc(Cl)cc2Cl)[nH]1`, in test [1], the activation was 9%. Moreover, the Potency entry in test [2], in test [3], in test [4], in test [6] and in [8] was “inactive” throughout.
`CNC(=O)c1ccc(C)c(-n2c(C)cc(OCc3ccc(F)cc3F)c(Br)c2=O)c1`: the activation in test [1] was 30.3% and -12.5%. The Potency entry in [2], in test [3], in [4], in [6] and in [8] was “inactive” in each case.
As for `Cc1cc(F)c(C(=O)Nc2cccc(-c3nncn3C(C)C)n2)cc1-n1cnc(C2CC2)c1`, the activation in test [1] is 35%. Besides, the Potency entry in [2] and in test [3] was “inactive” each time. The Potency in [5] is 10.5 µM (active); in test [9] it was 20.9 µM (active).
Regarding `O=C(NC[C@H](O)CN1CCc2ccccc2C1)c1ccnc(NC2CCC2)c1`, in test [1], the activation was 4.33%. In addition, the Potency result in test [2], in test [3], in test [9] and in test [6] was “inactive” each time. The Potency in [4] was 0.0042 µM (active).
For `CNC(=O)c1cccc2cc(Oc3ccnc4cc(OCC5(N)CC5)c(OC)cc34)ccc12`, in [1], the activation is 12.5%. Further, the Potency result in test [2] and in [3] was “inactive” in each case. In addition, the Potency is 23.5 µM (active) in test [4]; 16.6 µM (active) in test [9]; 18.6 µM (active) in [6]; 20.9 µM (active) in test [7]; 23.5 µM (active) in test [8].
Turning to `Nc1nc(OCc2cc(Br)cs2)c2[nH]cnc2n1`, the activation in [1] was -5%. Moreover, the Potency result in test [2], in test [3], in test [6] and in [8] was “inactive” throughout. Moreover, the Potency in test [4] is 9.34 µM (active).
